In PubChem BioAssay (NCATS):
Several values for one entry are separate records, joined by “and”; a condition that tells them apart may be missing. Equal values may be shown once. Results filed as inconclusive are left out. Unmarked numbers belong to inactive results. Activity calls are given as the source filed them. Calls follow the shape of the dose curve; as a rule, active = well fitted curve in the direction sought with a large enough effect; inconclusive = small, poorly fitted or top-dose-only effect, or another doubt; inactive = no such curve, though single readings can be large; an effect the other way counts as inactive or inconclusive.

Columns and labels:
[1] = target: Cellular tumor antigen p53 (Homo sapiens) (UniProt P04637); assay: Primary qHTS for small molecule compounds that upregulate eGFP-tagged delta133p53alpha (in N-terminal) cells. (AID 2060322); conditions: NCI-H358 eGFP-delta133p53alpha fluorescence, 24 h; activation: active compounds read high; also: nearly all actives have a fitted effect of over 75% in size; also: potency is read from the fitted curve at half-maximal effect;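 as to activation: 0% = DMSO vehicle and 100% = reference activator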
Procedure, shortened: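 NCI-H358 cells pre-induced 24 h with 10 ng/ml doxycycline to express N-terminal eGFP-delta133p53alpha, then dosed 24 h at 37C without doxycycline; fixed, Hoechst-stained, GFP intensity by laser scanning cytometry, normalized to DMSO (0%) and 57.5 uM 5-azacytidine (100%).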

[2] = target: Aldehyde dehydrogenase, mitochondrial (Homo sapiens) (UniProt P05091); assay: qHTS for Inhibitors of the Aldehyde Dehydrogenase Family (ALDH2) Primary screen (AID 2061308); conditions: ALDH2 enzyme inhibition qHTS, 1536-well; series mostly up to 56 µM;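 also: plate controls were vehicle for no effect and reference inhibitor for full effect; nearly all actives have a fitted effect of over 55% in size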
[3] = target: Retinaldehyde dehydrogenase 3 (Homo sapiens) (UniProt P47895); assay: qHTS for Inhibitors of the Aldehyde Dehydrogenase Family (ALDH1A3) Primary screen (AID 2061315); conditions: ALDH inhibition qHTS; series mostly up to 56 µM;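 also: plate controls were DMSO vehicle for no effect and reference inhibitor for full effect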
[4] = BET inhibitor-based combinations targeting novel dependencies in MECOM-rearranged (r) AML: SET-2 cell line (AID 2202231); conditions: SET-2 AML cells viability, CellTiter-Glo luminescence, 48 h; viability: active compounds read low, concentration not given here; also: nearly all actives have a fitted effect of over 35% in size; also: potency is read from the fitted curve at half-maximal effect;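 as to viability: plate controls were DMSO treated cells for no effect and wells without cells for full effect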
Procedure, shortened: (§1)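 Each compound was tested at eleven concentrations on cells seeded at 500/well. After two days' incubation, ATP-based luminescence reported viability; responses relative to DMSO and blank wells yielded AUC and cell-line-centred Z-AUC.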

[5] = BET inhibitor-based combinations targeting novel dependencies in MECOM-rearranged (r) AML: OCI-AML3 cell line (AID 2202232); conditions: CellTiter-Glo luminescence, 48 h; Potency: OCI-AML3 viability; series mostly up to 46 µM; also: nearly all actives have a fitted effect of over 35% in size; also: potency is read from the fitted curve at half-maximal effect
Procedure, shortened: as §1

[6] = BET inhibitor-based combinations targeting novel dependencies in MECOM-rearranged (r) AML: MV-4-11 cell line (AID 2202233); conditions: MV-4-11 AML viability, CellTiter-Glo luminescence, 48 h; series mostly up to 46 µM; also: nearly all actives have a fitted effect of over 45% in size; also: potency is read from the fitted curve at half-maximal effect
Procedure, shortened: (§2)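 First, 500 cells per well were seeded; next, drugs were pinned as 11-point doses; then plates sat 48 hr in the incubator; finally CellTiter-Glo was added and luminescence read, with AUC and Z-AUC computed.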

[7] = BET inhibitor-based combinations targeting novel dependencies in MECOM-rearranged (r) AML: HNT-34 cell line (AID 2202234); conditions: HNT-34 AML viability, CellTiter-Glo luminescence, 48 h; series mostly up to 46 µM; also: nearly all actives have a fitted effect of over 35% in size; also: potency is read from the fitted curve at half-maximal effect
Procedure, shortened: as §2

[8] = BET inhibitor-based combinations targeting novel dependencies in MECOM-rearranged (r) AML: UCSD-AML1 cell line (AID 2202235); conditions: UCSD-AML1 AML cells viability, CellTiter-Glo, 48 h; series mostly up to 46 µM; also: nearly all actives have a fitted effect of over 40% in size; also: potency is read from the fitted curve at half-maximal effect
Procedure, shortened: as §2

[9] = BET inhibitor-based combinations targeting novel dependencies in MECOM-rearranged (r) AML: AML-191 cell line (AID 2202236; also: nearly all actives have a fitted effect of over 35% in size; also: potency is read from the fitted curve at half-maximal effect); conditions: AML-191 viability, CellTiter-Glo luminescence, 48 h; series mostly up to 46 µM
Procedure, shortened: as §1

[10] = BET inhibitor-based combinations targeting novel dependencies in MECOM-rearranged (r) AML: AML-194 cell line (AID 2202237; also: potency is read from the fitted curve at half-maximal effect; nearly all actives have a fitted effect of over 40% in size); conditions: AML-194 (MECOM-r AML) viability, CellTiter-Glo, 48 h; series mostly up to 46 µM
Procedure, shortened: as §1

Sequence of Cellular tumor antigen p53 (Homo sapiens) (P04637 whole entry, looked up): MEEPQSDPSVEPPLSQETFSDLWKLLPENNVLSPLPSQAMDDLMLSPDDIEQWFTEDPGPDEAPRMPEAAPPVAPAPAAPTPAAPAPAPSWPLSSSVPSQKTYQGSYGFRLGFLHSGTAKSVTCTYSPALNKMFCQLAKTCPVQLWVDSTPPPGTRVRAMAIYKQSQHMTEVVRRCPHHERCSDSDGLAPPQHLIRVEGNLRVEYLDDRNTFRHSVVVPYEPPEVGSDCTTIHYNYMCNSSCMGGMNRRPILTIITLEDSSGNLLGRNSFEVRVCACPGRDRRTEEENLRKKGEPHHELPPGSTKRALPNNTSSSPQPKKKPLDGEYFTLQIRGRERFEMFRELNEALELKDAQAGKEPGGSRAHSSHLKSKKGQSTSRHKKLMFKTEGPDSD

SMILES | Potency [1] | Potency [2] | Potency [3] | Potency [4] | Potency [5] | Potency [6] | Potency [7] | Potency [8] | Potency [9] | Potency [10] | activation [1] | viability [4] | activity change, negative = inhibition [2] | activity change, negative = inhibition [3]
CNC(=O)c1nn(C)c2c1C(C)(C)Cc1cnc(Nc3ccc(N4CCN(C)CC4)cc3)nc1-2 | 38.5 µM (active) and 9.53 µM (active) | inactive | inactive | 833 nM (active) | 5250 nM (active) | 132 nM (active) | 263 nM (active) | 934 nM (active) | 1180 nM (active) | – | – | – | – | –
CCOc1cc2ncc(C#N)c(Nc3ccc(OCc4ccccn4)c(Cl)c3)c2cc1NC(=O)/C=C/CN(C)C | 9.28 µM (active) | inactive | inactive | 4680 nM (active) | 5900 nM (active) | 2090 nM (active) | 1320 nM (active) | 3720 nM (active) | 5250 nM (active) | 5250 nM (active) | – | – | – | –
O=C(Nc1ccc(-c2ccnc(Nc3ccc(N4CCOCC4)cc3)n2)cc1)C1CCCN1 (stereo not given) | – | inactive | inactive | 9340 nM (active) | 16600 nM (active) | 2350 nM (active) | 5900 nM (active) | 1660 nM (active) | – | – | -5.36% | – | – | –
C=C1C[C@@]2(O)O[C@@]3(C[C@H]2C(C)C)[C@@H](C)CC[C@@H]13 | – | inactive | inactive | – | inactive | inactive | inactive | inactive | inactive | – | 3.34% | 112% | – | –
N#CCNC(=O)c1ccc(-c2ccnc(Nc3ccc(N4CCOCC4)cc3)n2)cc1 | 8.49 µM (active) | inactive | inactive | 4170 nM (active) | 16600 nM (active) | 833 nM (active) | 2950 nM (active) | 1480 nM (active) | 4680 nM (active) | 5250 nM (active) | – | – | – | –
Nc1ccc(-c2ccc3ncc4ccc(=O)n(-c5cccc(C(F)(F)F)c5)c4c3c2)cn1 | – | inactive | inactive | 105 nM (active) | 166 nM (active) | 83.3 nM (active) | 59 nM (active) | 26.3 nM (active) | 52.5 nM (active) | 41.7 nM (active) | 6.6% | – | – | –
Cn1cnc2c(F)c(Nc3ccc(Br)cc3Cl)c(C(=O)NOCCO)cc21 | – | inactive | inactive | – | – | – | – | – | – | – | 24.1% | 95.4% | – | –
O=C(NOCC1CC1)c1ccc(F)c(F)c1Nc1ccc(I)cc1Cl | – | inactive | inactive | 23500 nM (active) | 296 nM (active) | 7420 nM (active) | 8330 nM (active) | 16600 nM (active) | 11800 nM (active) | – | 13% and 35.6% and 22.3% | – | – | –
Cc1nc(NC(=O)N2CCC[C@H]2C(N)=O)sc1-c1ccnc(C(C)(C)C(F)(F)F)c1 | – | inactive | inactive | – | – | – | – | – | – | – | -25% | 89% | – | –
CC1(C)CC(=O)c2c(C(F)(F)F)nn(-c3ccc(C(N)=O)c(NC4CCC(O)CC4)c3)c2C1 (stereo not given) | – | inactive | inactive | 148 nM (active) | 74.2 nM (active) | 37.2 nM (active) | 93.4 nM (active) | 105 nM (active) | – | – | 11.9% and -1.67% | – | – | –
CC(=O)Nc1cccc(-n2c(=O)n(C3CC3)c(=O)c3c(Nc4ccc(I)cc4F)n(C)c(=O)c(C)c32)c1 | – | inactive | inactive | – | – | – | – | – | – | – | -5.24% and -3.57% | 89.5% | – | –
O=C(NCc1cccc(O)c1)Nc1nc(-c2ccncc2)cs1 | – | inactive | inactive | – | 14800 nM (active) | 9340 nM (active) | – | – | – | – | 6.25% | 92.2% | – | –
COc1c(OCCCN2CCOCC2)ccc2c3n(c(=NC(=O)c4cnc(N)nc4)nc12)CCN3 | – | – | – | 1080 nM (active) | 34 nM (active) | 85.5 nM (active) | 959 nM (active) | 42.8 nM (active) | – | – | 8.4% and -29.5% | – | -4.59% [at 11.2 µM] | 13.9% [at 11.2 µM]
COc1ccc(Cc2ccc(NC(N)=O)cc2)cc1-c1cccc(Cl)c1 | – | inactive | inactive | – | inactive | inactive | inactive | inactive | – | – | 2.49% | 103% | – | –
Cc1cc(Nc2cc(N3CCN(C)CC3)nc(/C=C/c3ccccc3)n2)n[nH]1 | 30.1 µM (active) | inactive | inactive | 13200 nM (active) | 8330 nM (active) | 132 nM (active) | 525 nM (active) | 2950 nM (active) | 2090 nM (active) | – | – | – | – | –
CC(=O)NC(C)c1ccc(Oc2ccc(OC(C)C)cc2)cc1 (stereo not given) | – | inactive | inactive | – | – | – | – | – | – | – | 15.3% | 87.6% | – | –
